Key:
[1] = biological target: MAP kinase-activated protein kinase 3 (Homo sapiens) (UniProt Q16644); settings: at 10 µM
[2] = biological target: Serine/threonine-protein kinase MARK1 (Homo sapiens) (UniProt Q9P0L2); settings: at 1 µM
[3] = biological target: Serine/threonine-protein kinase MARK1 (Homo sapiens) (UniProt Q9P0L2); settings: at 10 µM
[4] = biological target: Dual specificity mitogen-activated protein kinase kinase 1 (Homo sapiens) (UniProt Q02750); settings: at 1 µM
[5] = biological target: Dual specificity mitogen-activated protein kinase kinase 1 (Homo sapiens) (UniProt Q02750); settings: at 10 µM
[6] = biological target: Maternal embryonic leucine zipper kinase (Homo sapiens) (UniProt Q14680); settings: at 1 µM
Maternal embryonic leucine zipper kinase (Homo sapiens), sequence (Q14680 whole entry, looked up): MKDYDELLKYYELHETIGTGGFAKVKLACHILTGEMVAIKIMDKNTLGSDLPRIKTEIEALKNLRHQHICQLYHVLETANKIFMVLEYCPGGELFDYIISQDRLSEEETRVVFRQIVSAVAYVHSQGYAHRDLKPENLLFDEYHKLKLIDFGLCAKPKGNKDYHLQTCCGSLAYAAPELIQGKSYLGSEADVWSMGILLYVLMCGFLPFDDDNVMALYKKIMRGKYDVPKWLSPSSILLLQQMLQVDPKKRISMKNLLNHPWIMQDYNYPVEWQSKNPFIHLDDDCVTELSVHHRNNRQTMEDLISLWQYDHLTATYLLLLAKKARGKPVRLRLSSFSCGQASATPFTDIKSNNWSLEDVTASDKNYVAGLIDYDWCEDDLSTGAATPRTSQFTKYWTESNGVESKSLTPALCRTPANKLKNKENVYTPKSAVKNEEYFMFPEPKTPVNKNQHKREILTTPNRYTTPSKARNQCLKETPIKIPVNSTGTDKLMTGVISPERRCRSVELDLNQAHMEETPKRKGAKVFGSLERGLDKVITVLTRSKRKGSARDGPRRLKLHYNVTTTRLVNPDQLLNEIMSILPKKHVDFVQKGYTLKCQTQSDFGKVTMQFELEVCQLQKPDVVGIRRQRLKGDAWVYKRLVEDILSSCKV

[7] = biological target: Maternal embryonic leucine zipper kinase (Homo sapiens) (UniProt Q14680); settings: at 10 µM
[8] = biological target: Misshapen-like kinase 1 (Homo sapiens) (UniProt Q8N4C8); settings: at 1 µM
Misshapen-like kinase 1 (Homo sapiens), sequence (Q8N4C8 whole entry, looked up): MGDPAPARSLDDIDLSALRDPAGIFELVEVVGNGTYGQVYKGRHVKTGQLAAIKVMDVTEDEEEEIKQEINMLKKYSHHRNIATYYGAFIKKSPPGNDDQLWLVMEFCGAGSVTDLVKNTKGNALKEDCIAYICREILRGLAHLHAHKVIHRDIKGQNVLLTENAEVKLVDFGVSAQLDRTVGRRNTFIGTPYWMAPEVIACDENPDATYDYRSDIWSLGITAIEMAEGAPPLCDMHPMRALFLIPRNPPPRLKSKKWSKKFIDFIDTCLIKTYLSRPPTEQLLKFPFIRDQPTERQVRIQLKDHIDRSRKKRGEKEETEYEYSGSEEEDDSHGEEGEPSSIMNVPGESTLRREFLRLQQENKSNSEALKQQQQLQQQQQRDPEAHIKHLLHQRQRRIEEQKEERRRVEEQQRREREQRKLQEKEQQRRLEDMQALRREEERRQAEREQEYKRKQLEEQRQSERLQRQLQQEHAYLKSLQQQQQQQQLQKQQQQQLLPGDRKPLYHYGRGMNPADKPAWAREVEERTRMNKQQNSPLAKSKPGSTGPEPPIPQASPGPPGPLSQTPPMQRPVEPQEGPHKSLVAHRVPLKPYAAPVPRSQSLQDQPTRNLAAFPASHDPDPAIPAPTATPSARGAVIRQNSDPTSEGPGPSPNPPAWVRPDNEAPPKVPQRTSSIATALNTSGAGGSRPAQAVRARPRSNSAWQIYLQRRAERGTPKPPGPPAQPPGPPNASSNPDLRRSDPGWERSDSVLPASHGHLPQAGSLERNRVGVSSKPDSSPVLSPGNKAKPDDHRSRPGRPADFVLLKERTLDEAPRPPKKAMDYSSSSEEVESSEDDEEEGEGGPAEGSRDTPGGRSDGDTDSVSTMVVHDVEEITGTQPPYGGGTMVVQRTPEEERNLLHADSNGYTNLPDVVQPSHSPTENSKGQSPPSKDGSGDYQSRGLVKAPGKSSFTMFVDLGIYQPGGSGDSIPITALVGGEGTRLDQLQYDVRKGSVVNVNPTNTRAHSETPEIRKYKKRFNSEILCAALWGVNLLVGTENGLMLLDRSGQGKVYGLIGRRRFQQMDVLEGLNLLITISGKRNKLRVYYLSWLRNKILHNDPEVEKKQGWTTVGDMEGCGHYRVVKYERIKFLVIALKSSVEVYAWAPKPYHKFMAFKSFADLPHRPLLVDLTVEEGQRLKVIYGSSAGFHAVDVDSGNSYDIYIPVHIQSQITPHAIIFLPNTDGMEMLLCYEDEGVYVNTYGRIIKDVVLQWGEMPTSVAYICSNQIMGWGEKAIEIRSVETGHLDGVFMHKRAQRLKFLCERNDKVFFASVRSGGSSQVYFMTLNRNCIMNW

[9] = biological target: Misshapen-like kinase 1 (Homo sapiens) (UniProt Q8N4C8); settings: at 10 µM
[10] = biological target: T1, Dual specificity mitogen-activated protein kinase kinase 6 (Homo sapiens) (UniProt P52564); settings: at 1 µM
T1 sequence (whole entry): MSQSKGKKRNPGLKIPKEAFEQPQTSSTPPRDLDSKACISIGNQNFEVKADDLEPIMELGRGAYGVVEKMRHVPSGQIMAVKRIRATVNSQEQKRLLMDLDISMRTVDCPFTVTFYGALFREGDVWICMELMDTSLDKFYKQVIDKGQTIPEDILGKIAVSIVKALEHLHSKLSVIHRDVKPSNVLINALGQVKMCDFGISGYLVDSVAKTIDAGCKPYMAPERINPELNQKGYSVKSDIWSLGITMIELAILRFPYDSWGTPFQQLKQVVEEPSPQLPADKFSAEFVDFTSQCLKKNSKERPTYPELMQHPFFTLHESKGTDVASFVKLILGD

[11] = biological target: T1, Dual specificity mitogen-activated protein kinase kinase 6 (Homo sapiens); settings: at 10 µM
[12] = biological target: T2, Dual specificity mitogen-activated protein kinase kinase 7 (Homo sapiens) (UniProt O14733); settings: at 1 µM
T2 sequence (whole entry): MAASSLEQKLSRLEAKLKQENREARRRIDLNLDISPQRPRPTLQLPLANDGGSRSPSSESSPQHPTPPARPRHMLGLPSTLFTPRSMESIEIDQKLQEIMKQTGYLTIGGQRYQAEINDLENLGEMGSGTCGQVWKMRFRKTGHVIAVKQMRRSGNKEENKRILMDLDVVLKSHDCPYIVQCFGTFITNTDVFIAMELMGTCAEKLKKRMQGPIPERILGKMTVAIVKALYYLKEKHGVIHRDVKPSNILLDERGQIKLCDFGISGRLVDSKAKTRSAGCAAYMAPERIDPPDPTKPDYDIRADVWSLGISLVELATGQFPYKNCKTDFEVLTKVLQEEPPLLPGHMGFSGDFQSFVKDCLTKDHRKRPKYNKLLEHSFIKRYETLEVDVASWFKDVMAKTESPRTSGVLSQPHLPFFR

[13] = biological target: T2, Dual specificity mitogen-activated protein kinase kinase 7 (Homo sapiens); settings: at 10 µM
[14] = biological target: Myosin light chain kinase, smooth muscle (Homo sapiens) (UniProt Q15746); settings: at 1 µM
[15] = biological target: Myosin light chain kinase, smooth muscle (Homo sapiens) (UniProt Q15746); settings: at 10 µM
[16] = biological target: Mitogen-activated protein kinase kinase kinase 9 (Homo sapiens) (UniProt P80192); settings: at 1 µM
Mitogen-activated protein kinase kinase kinase 9 (Homo sapiens), sequence (P80192 whole entry, looked up): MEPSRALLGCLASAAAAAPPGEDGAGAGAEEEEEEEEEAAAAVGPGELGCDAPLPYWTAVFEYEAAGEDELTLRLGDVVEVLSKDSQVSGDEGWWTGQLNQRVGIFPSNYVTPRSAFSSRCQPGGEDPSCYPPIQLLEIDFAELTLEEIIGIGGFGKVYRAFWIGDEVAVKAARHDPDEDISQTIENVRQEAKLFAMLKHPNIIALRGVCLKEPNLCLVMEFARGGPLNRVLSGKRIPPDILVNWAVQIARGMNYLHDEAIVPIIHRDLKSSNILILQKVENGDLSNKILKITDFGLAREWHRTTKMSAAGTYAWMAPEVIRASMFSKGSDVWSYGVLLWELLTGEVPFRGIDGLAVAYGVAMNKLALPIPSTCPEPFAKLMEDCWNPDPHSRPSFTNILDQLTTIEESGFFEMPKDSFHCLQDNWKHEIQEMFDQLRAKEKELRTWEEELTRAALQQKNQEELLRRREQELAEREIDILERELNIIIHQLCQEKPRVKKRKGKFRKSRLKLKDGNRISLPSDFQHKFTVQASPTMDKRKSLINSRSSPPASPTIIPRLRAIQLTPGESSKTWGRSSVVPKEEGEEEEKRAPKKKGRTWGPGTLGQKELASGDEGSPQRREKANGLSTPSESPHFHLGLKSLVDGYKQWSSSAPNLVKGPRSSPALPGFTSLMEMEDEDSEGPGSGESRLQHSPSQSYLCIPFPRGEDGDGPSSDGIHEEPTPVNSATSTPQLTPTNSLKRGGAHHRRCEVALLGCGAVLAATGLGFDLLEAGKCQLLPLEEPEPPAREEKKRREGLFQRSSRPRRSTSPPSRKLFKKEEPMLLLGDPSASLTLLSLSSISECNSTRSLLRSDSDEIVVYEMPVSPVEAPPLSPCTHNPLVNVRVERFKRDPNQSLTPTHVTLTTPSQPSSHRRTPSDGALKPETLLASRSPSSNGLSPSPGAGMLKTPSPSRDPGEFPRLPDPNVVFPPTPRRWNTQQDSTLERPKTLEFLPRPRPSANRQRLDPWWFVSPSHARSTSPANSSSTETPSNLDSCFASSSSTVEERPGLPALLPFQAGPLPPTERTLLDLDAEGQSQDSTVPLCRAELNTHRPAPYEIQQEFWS

[17] = biological target: Mitogen-activated protein kinase kinase kinase 9 (Homo sapiens) (UniProt P80192); settings: at 10 µM
[18] = biological target: Serine/threonine-protein kinase MRCK alpha (Homo sapiens) (UniProt Q5VT25); settings: at 1 µM
[19] = biological target: Serine/threonine-protein kinase MRCK alpha (Homo sapiens) (UniProt Q5VT25); settings: at 10 µM
[20] = biological target: MAP kinase-activated protein kinase 2 (Homo sapiens) (UniProt P49137); settings: at 10 µM
MAP kinase-activated protein kinase 2 (Homo sapiens), sequence (P49137 whole entry, looked up): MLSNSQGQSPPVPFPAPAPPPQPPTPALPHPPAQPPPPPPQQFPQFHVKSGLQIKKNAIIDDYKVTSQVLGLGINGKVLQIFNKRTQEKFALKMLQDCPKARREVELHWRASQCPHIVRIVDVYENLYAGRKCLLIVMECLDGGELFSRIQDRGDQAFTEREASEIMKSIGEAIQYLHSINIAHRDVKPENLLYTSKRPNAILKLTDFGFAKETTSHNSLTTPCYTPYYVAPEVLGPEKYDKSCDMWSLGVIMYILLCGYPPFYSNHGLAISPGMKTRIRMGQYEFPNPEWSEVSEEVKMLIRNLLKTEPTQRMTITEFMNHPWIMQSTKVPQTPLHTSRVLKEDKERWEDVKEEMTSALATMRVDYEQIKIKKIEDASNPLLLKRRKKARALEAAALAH

Dual specificity mitogen-activated protein kinase kinase 1 (Homo sapiens), sequence (Q02750 whole entry): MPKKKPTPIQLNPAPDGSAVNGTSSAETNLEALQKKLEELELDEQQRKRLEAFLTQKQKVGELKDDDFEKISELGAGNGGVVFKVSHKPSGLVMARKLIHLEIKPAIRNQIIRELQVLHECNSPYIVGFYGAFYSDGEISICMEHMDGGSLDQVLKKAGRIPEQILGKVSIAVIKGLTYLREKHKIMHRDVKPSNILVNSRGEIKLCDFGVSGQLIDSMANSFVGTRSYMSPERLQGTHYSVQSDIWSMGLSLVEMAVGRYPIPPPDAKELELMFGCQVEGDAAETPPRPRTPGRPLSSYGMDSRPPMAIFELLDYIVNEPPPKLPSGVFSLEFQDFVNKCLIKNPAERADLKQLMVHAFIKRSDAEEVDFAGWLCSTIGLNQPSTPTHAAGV
MAP kinase-activated protein kinase 3 (Homo sapiens), sequence (Q16644 whole entry, looked up): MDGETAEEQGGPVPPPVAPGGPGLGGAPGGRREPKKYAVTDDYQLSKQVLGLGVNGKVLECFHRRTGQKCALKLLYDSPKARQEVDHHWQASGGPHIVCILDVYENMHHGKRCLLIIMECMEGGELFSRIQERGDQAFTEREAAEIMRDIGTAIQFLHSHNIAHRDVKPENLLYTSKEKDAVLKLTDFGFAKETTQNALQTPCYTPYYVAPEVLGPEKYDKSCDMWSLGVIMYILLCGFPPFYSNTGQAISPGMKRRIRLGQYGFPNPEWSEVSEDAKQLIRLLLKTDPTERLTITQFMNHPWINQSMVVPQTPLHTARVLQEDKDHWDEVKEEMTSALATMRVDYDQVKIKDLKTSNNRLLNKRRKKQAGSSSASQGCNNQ
Serine/threonine-protein kinase MARK1 (Homo sapiens), sequence (Q9P0L2 whole entry, looked up): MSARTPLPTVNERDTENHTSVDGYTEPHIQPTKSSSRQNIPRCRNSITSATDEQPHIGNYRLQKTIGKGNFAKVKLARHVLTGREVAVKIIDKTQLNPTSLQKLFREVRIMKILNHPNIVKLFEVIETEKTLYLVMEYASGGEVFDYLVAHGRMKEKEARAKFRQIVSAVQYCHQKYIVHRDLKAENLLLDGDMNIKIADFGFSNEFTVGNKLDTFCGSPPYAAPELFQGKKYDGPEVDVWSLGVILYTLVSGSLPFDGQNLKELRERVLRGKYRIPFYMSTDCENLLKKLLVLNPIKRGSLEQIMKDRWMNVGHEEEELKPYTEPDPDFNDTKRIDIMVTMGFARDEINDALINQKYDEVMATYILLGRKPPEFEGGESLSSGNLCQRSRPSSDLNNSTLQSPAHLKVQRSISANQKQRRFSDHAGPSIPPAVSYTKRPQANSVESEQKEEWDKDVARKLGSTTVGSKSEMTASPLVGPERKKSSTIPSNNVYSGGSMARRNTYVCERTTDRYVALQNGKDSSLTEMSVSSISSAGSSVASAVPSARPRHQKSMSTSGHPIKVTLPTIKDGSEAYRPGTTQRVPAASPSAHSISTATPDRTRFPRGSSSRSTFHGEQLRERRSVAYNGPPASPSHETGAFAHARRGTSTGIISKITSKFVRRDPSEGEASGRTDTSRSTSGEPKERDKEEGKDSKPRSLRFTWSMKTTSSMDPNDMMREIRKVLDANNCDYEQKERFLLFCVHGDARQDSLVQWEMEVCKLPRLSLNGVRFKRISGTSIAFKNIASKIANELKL

CC(C)(C)n1nc(Cc2cccc3ccccc23)c2c(N)ncnc21
residual activity [1]: 90%
residual activity [2]: 91%
residual activity [3]: 80%
residual activity [4]: 94%
residual activity [5]: 63%
residual activity [6]: 72%
residual activity [7]: 30%
residual activity [8]: 86%
residual activity [9]: 26%
residual activity [10]: 57%
residual activity [11]: 38%
residual activity [12]: 98%
residual activity [13]: 94%
residual activity [14]: 73%
residual activity [15]: 87%
residual activity [16]: 68%
residual activity [17]: 18%
residual activity [18]: 95%
residual activity [19]: 119%

Cc1cc(C)c(/C=C2\C(=O)Nc3ccccc32)[nH]1
residual activity [20]: 103%
residual activity [1]: 101%
residual activity [2]: 65%
residual activity [3]: 20%
residual activity [4]: 41%
residual activity [5]: 31%
residual activity [8]: 71%
residual activity [9]: 58%
residual activity [10]: 60%
residual activity [11]: 76%
residual activity [14]: 32%
residual activity [15]: 39%

O=C(CCCc1ccc(-c2ccccc2F)cc1)Nc1ccc(O)cc1
residual activity [20]: 76%
residual activity [2]: 102%
residual activity [3]: 94%
residual activity [4]: 103%
residual activity [5]: 111%
residual activity [6]: 100%
residual activity [7]: 77%
residual activity [8]: 111%
residual activity [9]: 102%
residual activity [10]: 98%
residual activity [11]: 75%
residual activity [12]: 89%
residual activity [13]: 85%
residual activity [14]: 102%
residual activity [15]: 82%
residual activity [16]: 91%
residual activity [17]: 89%
residual activity [18]: 107%
residual activity [19]: 136%

COc1ccc(COc2ccc(Cc3cnc(N)nc3N)cc2OC)cc1
residual activity [3]: 71%
residual activity [10]: 78%
residual activity [11]: 80%
residual activity [12]: 113%
residual activity [13]: 80%

Oc1cccc(-c2nc(N3CCOCC3)c3oc4ncccc4c3n2)c1
residual activity [6]: 74%
residual activity [7]: 88%
residual activity [10]: 91%
residual activity [14]: 71%
residual activity [15]: 72%
residual activity [16]: 90%
residual activity [17]: 99%
residual activity [18]: 97%
residual activity [19]: 91%

CCOc1nc(NC(=O)Cc2cc(OC)ccc2OC)cc(N)c1C#N
residual activity [11]: 62%
residual activity [12]: 11%
residual activity [13]: 4%
residual activity [15]: 78%

CN([C@@H](Cc1ccc(OS(=O)(=O)c2cccc3cnccc23)cc1)C(=O)N1CCN(c2ccccc2)CC1)S(=O)(=O)c1cccc2cnccc12
residual activity [1]: 78%
residual activity [2]: 99%
residual activity [3]: 98%
residual activity [11]: 124%
residual activity [14]: 100%
residual activity [15]: 72%

O=C(Nc1nc2ccccc2n1CCN1CCOCC1)c1cccc([N+](=O)[O-])c1
residual activity [1]: 84%
residual activity [2]: 80%
residual activity [3]: 81%
residual activity [4]: 66%
residual activity [5]: 81%
residual activity [6]: 65%
residual activity [7]: 45%
residual activity [10]: 73%
residual activity [11]: 137%
residual activity [12]: 75%
residual activity [13]: 87%
residual activity [14]: 78%
residual activity [15]: 83%
residual activity [16]: 77%
residual activity [17]: 75%

COc1cc2nccc(Oc3ccc(NC(=O)Nc4cc(C)on4)c(Cl)c3)c2cc1OC
residual activity [1]: 67%
residual activity [2]: 99%
residual activity [4]: 62%
residual activity [5]: 20%
residual activity [7]: 80%
residual activity [8]: 71%
residual activity [9]: 21%
residual activity [10]: 49%
residual activity [11]: 21%
residual activity [14]: 66%
residual activity [15]: 61%
residual activity [17]: 61%
residual activity [19]: 102%

c1ccc(-c2cnc(Nc3ccc(OCCN4CCCC4)cc3)s2)cc1
residual activity [1]: 104%
residual activity [4]: 113%
residual activity [6]: 64%
residual activity [7]: 20%
residual activity [8]: 61%
residual activity [9]: 12%
residual activity [10]: 77%
residual activity [11]: 72%
residual activity [14]: 76%
residual activity [15]: 58%
residual activity [16]: 74%
residual activity [17]: 22%
residual activity [18]: 107%
residual activity [19]: 106%

COc1ccc(-c2cnc3c(-c4ccsc4)cnn3c2)cc1
residual activity [2]: 91%
residual activity [3]: 95%
residual activity [6]: 80%
residual activity [7]: 87%
residual activity [8]: 89%
residual activity [9]: 76%
residual activity [10]: 73%
residual activity [12]: 74%
residual activity [13]: 86%
residual activity [19]: 99%

CCCCc1c(-c2ccc(O)cc2)[nH]c2nccnc12
residual activity [2]: 74%
residual activity [3]: 38%
residual activity [6]: 76%
residual activity [7]: 72%
residual activity [8]: 97%
residual activity [9]: 86%
residual activity [10]: 87%
residual activity [11]: 73%
residual activity [14]: 100%
residual activity [15]: 83%
residual activity [16]: 16%
residual activity [17]: 15%

O=C1NC(=O)C(c2cn(CCCn3ccnc3)c3ccccc23)=C1Nc1ccccc1
residual activity [2]: 77%
residual activity [3]: 51%
residual activity [4]: 104%
residual activity [5]: 39%
residual activity [9]: 47%
residual activity [12]: 102%
residual activity [13]: 121%
residual activity [14]: 53%
residual activity [15]: 23%
residual activity [16]: 16%
residual activity [17]: 5%

CCOC(=O)c1c(C)[nH]c(/C=C2\C(=O)Nc3ccccc32)c1C
residual activity [1]: 95%
residual activity [2]: 89%
residual activity [3]: 87%
residual activity [6]: 77%
residual activity [7]: 97%
residual activity [8]: 86%
residual activity [9]: 75%
residual activity [10]: 85%
residual activity [12]: 84%
residual activity [13]: 85%
residual activity [14]: 90%
residual activity [15]: 78%
residual activity [16]: 43%
residual activity [17]: 39%

O=C(Nc1ccc(Cl)cc1)c1ccccc1NCc1ccncc1
residual activity [6]: 75%
residual activity [16]: 99%

NC(=O)c1ccc(-c2nc(-c3ccc4c(c3)OCCO4)c(-c3ccccn3)[nH]2)cc1
residual activity [2]: 96%
residual activity [3]: 89%
residual activity [6]: 73%
residual activity [7]: 70%
residual activity [10]: 97%
residual activity [11]: 58%
residual activity [12]: 91%
residual activity [13]: 95%
residual activity [16]: 94%
residual activity [17]: 79%

NC(=O)c1cccc(-c2cc(Nc3ccc(OC(F)(F)F)cc3)ncn2)c1
residual activity [6]: 74%
residual activity [7]: 75%
residual activity [10]: 144%
residual activity [11]: 95%
residual activity [14]: 88%
residual activity [16]: 95%
residual activity [17]: 87%
residual activity [19]: 145%

Reference: ChEMBL document CHEMBL2218924, “A broad activity screen in support of a chemogenomic map for kinase signalling research and drug discovery” (Biochem J, 2013)
